Experimental data taken from PubChem BioAssay (Tox21).
Inconclusive results are not listed. Entries that show only a call come without a potency. Calls of active or inactive are those of the source. Unless noted, the call rests on the fitted dose curve; in most records, active means well fitted curve in the direction sought with a large enough effect in the repeat runs; inconclusive means weak or mixed curves; inactive means no such curve, though single readings can be large; an effect the other way counts as inactive or inconclusive.

Tests used:
[1] = qHTS assay to identify small molecule antagonists of the estrogen related receptor (ERR) signaling pathway from Tox21 library - cell viability counter screen (AID 1224834); further: nearly all actives have a fitted effect of over 30% in size; further: potency means the concentration at half of the fitted maximal effect
In short: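 ERR cells, 2,000/well; 6 h settle at 37 C/5% CO2; pin-tool compound transfer in DMSO; 17.5 h at 37 C; CellTiter-Fluor, 30 min; fluorescence intensity.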

[2] = qHTS assay to identify small molecule agonists of the constitutive androstane receptor (CAR) signaling pathway - cell viability counter screen (AID 1224836); further: series mostly up to about 92 µM; nearly all actives have a fitted effect of over 45% in size
In short: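 Fluorescence from CellTiter-Fluor indicates live cells after 23 h exposure. The human hepatoma line expresses hCAR and a CYP2B6-2.2kb reporter. Incubation medium contains 0.75 uM PK11195 (final).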

[3] = qHTS assay to identify small molecule antagonists of the constitutive androstane receptor (CAR) signaling pathway - cell viability counter screen (AID 1224837); further: series mostly up to about 92 µM; nearly all actives have a fitted effect of over 45% in size
In short: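 Viability was measured with CellTiter-Fluor in a HepG2 line carrying stably transfected hCAR and a CYP2B6-2.2kb construct. Cells were exposed for 23 hr at 37 C to 15 compound concentrations with 50 nM CITCO as agonist.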

[4] = biological target: Nuclear receptor subfamily 1 group I member 3 (Homo sapiens) (UniProt Q14994); assay: qHTS assay to identify small molecule antagonists of the constitutive androstane receptor (CAR) signaling pathway (AID 1224838);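 further: HepG2 cells stably expressing hCAR with CYP2B6 luciferase reporter stimulated by CITCO; nearly all actives have a fitted effect of over 40% in size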
Sequence of Nuclear receptor subfamily 1 group I member 3 (Homo sapiens) (Q14994 whole entry, looked up): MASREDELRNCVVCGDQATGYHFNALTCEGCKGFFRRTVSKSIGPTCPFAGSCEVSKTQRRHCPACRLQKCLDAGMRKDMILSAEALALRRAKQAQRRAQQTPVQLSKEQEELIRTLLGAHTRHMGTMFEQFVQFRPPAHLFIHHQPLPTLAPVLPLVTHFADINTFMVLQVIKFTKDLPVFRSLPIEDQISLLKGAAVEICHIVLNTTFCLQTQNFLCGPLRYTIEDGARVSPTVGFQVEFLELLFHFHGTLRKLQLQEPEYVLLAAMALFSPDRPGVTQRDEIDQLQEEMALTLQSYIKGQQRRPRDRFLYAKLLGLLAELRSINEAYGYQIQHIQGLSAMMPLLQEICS
In short: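 Antagonist mode used CITCO at a final 50 nM to activate CAR in human hepatoma HepG2 cells carrying stable hCAR and a 2.2 kb CYP2B6 promoter-luciferase construct. Compounds were tested at 15 concentrations over 24 h, with luminescence as the end point.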

[5] = biological target: Nuclear receptor subfamily 1 group I member 3 (Homo sapiens) (UniProt Q14994); assay: qHTS assay to identify small molecule agonists of the constitutive androstane receptor (CAR) signaling pathway (AID 1224839); further: nearly all actives have a fitted effect of over 15% in size; further: potency means the concentration at half of the fitted maximal effect; on activation: series mostly up to about 92 µM
In short: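 Stable hCAR/CYP2B6-2.2kb HepG2 line in DMEM with 10% FBS; compounds (15 concentrations) and 0.75 uM PK11195 final, 24 h at 37 C/5% CO2, then ONE-Glo luminescence after 30 min.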

[6] = qHTS assay to identify small molecule antagonists of the estrogen related receptor signaling pathway with the pleiotropic PPARgamma coactivator (PGC) from Tox21 10K library - cell viability counter screen (AID 1224840; active means well fitted cell-killing curve with a large enough effect in the repeat runs, not every such curve was filed as active; further: nearly all actives have a fitted effect of over 40% in size)
In short: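 Multiplexed viability counter screen in the PGC/ERR cell line: cells treated with DMSO-dissolved compounds for 17.5 hours at 37 C, then viability measured as CellTiter-Fluor fluorescence.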

[7] = qHTS assay to identify small molecule agonists of the hypoxia (HIF-1) signaling pathway - cell viability counter screen (AID 1224844; calls by dose curve; further: nearly all actives have a fitted effect of over 50% in size)
In short: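 Cytotoxicity was measured in parallel with the HRE-driven beta-lactamase readout: after 17 hrs of compound exposure at 37C, HRE-bla ME-180 cells received CellTiter-Glo and luminescence was recorded 30 min later.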

[8] = qHTS assay to identify small molecule agonists of H2AX (AID 1224845; active means well fitted activation curve with a large enough effect in the signal ratio in the repeat runs, not every such curve was filed as active; the % refers to the signal ratio)
In short: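 Wild-type CHO-K1 cells, plated overnight, exposed 3hr at 37C to 15 concentrations (0.76% DMSO final). Lysed, then HTRF anti-pH2AX (S139) cryptate and anti-H2AX-d2 antibodies, 24 hr room temperature; 665/620 nm emission read.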

[9] = qHTS assay to identify small molecule agonists of the hypoxia (HIF-1) signaling pathway (AID 1224846; active means well fitted activation curve with a large enough effect in the signal ratio in the repeat runs, not every such curve was filed as active; the % refers to the signal ratio)
In short: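 Compounds from the Tox21 10K library, dissolved in DMSO, are tested for induction of a hypoxia response element–controlled beta-lactamase reporter in ME-180 cells. Exposure lasts 17 hrs at 37C after a 5 hr settling period, followed by CCF4-AM FRET substrate.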

[10] = qHTS assay to identify small molecule agonists of H2AX - cell viability counter screen (AID 1224847; calls by dose curve; further: top concentration of the series differs between compounds; nearly all actives have a fitted effect of over 30% in size)
In short: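 Viability of CHO-K1 (wild type) cells after 3 hr compound exposure was measured by CellTiter-Glo luminescence.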

[11] = qHTS RealTime-Glo MT Cell Viability Assay in HepG2 cells - 24 hour (AID 1224867); further: nearly all actives have a fitted effect of over 50% in size
In short: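 Viability was tracked continuously by NanoLuc luminescence from prosubstrate reduced by living HepG2 cells, at successive time points over 40 h of compound exposure. Cells with reagent were preincubated 5 h at 37 °C before compound addition.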

[12] = qHTS RealTime-Glo MT Cell Viability Assay in HEK293 cells - 32 hour (AID 1224868); further: top concentration of the series differs between compounds; nearly all actives have a fitted effect of over 50% in size
In short: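 Viability tracked continuously by luminescence as live cells reduce a prosubstrate for NanoLuc; HEK293 cells preincubated 5 h, compound-treated at 37 C, and read at 0, 8, 16, 24, 32 and 40 h.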

[13] = A CellTox Green Cytotoxicity Assay to monitor cytotoxicity in HEK293 cells - 0 hour (AID 1224869); further: nearly all actives have a fitted effect of over 50% in size
In short: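 Cells (HEK293, 600/well) and dye reagent are dispensed together. After 5 h at 37 C, 23 nL compound is pinned in. Plates stay at 37 C for 40 h with fluorescence read at 0h, 8h, 16h, 24h, 32h and 40h.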

[14] = qHTS assay to identify small molecule agonists of the estrogen related receptor signaling pathway with the pleiotropic PPARgamma coactivator (PGC) from Tox21 10K library (AID 1224842); further: potency means the concentration at half of the fitted maximal effect; nearly all actives have a fitted effect of over 15% in size
In short: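 PGC/ERR reporter cell line, 2,000 cells per well, incubated 6 h at 37 C before 23 nL compound in DMSO was added. After 18 h at 37 C, One-Glo luminescence read following 30 min at room temperature.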

[15] = qHTS assay to identify small molecule antagonists of the estrogen related receptor (ERR) signaling pathway from Tox21 library (AID 1224848); further: nearly all actives have a fitted effect of over 50% in size
In short: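 Compounds dissolved in DMSO are pin-transferred onto ERR reporter cells (2,000 per well) that have settled for 6 h at 37 C. Plates then incubate 18 h at 37 C before ONE-Glo luciferase reagent and a luminescence read 30 min later.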

[16] = qHTS RealTime-Glo MT Cell Viability Assay in HepG2 cells - 40 hour (AID 1224870); further: nearly all actives have a fitted effect of over 50% in size
In short: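 HepG2 cells (600/well) mixed with RealTime-Glo MT reagent, settled 5 h at 37 C/5% CO2 before compound addition. Nonlytic NanoLuc luminescence from viable-cell prosubstrate reduction read repeatedly during 40 h treatment at 37 C.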

[17] = biological target: Thyrotropin receptor (Homo sapiens) (UniProt P16473); assay: qHTS assay to identify small molecule agonists of the thyroid stimulating hormone receptor (TSHR) signaling pathway (AID 1224843; calls by dose curve; further: nearly all actives have a fitted effect of over 45% in size)
Sequence of Thyrotropin receptor (Homo sapiens) (P16473 whole entry, looked up): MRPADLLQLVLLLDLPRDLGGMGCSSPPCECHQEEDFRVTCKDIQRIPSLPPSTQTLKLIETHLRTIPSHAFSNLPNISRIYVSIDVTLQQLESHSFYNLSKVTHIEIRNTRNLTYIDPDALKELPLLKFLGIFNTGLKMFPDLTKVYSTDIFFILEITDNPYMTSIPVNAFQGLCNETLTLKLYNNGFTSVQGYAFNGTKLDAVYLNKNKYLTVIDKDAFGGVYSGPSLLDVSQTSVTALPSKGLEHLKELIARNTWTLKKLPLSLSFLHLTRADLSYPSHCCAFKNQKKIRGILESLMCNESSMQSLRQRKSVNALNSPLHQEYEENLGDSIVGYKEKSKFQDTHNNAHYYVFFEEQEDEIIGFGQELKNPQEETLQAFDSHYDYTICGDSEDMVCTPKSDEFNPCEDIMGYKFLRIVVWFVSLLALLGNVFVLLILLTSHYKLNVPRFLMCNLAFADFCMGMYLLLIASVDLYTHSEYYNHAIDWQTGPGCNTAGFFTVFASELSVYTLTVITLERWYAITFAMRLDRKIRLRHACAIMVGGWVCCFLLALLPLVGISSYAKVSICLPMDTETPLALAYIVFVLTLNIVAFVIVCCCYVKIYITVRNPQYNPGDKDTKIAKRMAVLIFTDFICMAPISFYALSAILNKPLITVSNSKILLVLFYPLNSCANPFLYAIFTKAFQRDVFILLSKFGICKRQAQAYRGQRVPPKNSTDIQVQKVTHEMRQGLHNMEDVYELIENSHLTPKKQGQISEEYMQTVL
In short: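 HEK293/TSHR, 800 cells/well; cpd 30 min RT; add cAMP-d2 + anti-cAMP-cryptate, 1 h RT; fluorescence read on plate reader. 15-pt titration, n=3.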

| Compound | Potency [1] | Potency [2] | Potency [3] | Potency [4] | Potency [5] | Potency [6] | Potency [7] | Potency [8] | Potency [9] | Potency [10] | Potency [11] | Potency [12] | Potency [13] | Potency [14] | Potency [15] | Potency [16] | Potency [17] |
| --- | --- | --- | --- | --- | --- | --- | --- | --- | --- | --- | --- | --- | --- | --- | --- | --- | --- |
| CCCC(=O)OC(C)(C)Cc1ccccc1 | inactive | inactive | inactive | inactive | inactive | inactive | inactive | inactive | inactive | inactive | inactive | inactive | inactive | – | – | – | – |
| Cc1ccc(O)c(O)c1 | 47.2 µM (active) | inactive | inactive | inactive | 47.2 µM (active) | – | – | – | inactive | – | inactive | – | inactive | 13.3 µM (active) | inactive | inactive | – |
| CC(C)CCOC(=O)/C=C/c1ccccc1 | inactive | inactive | inactive | inactive | – | inactive | inactive | – | inactive | inactive | inactive | inactive | inactive | – | – | inactive | inactive |
| CCCCCC/C=C\CCCCCCCC(=O)O | inactive | inactive | inactive | inactive | inactive | inactive | – | inactive | – | inactive | inactive | inactive | inactive | – | – | inactive | inactive |
| COc1ccc(-c2coc3cc(O)ccc3c2=O)cc1 | inactive | inactive | inactive | – | – | inactive | inactive | inactive | inactive | inactive | inactive | inactive | inactive | – | – | inactive | inactive |
